Measurements as given in PMC7862700, “An all-to-all approach to the identification of sequence-specific readers for epigenetic DNA modifications on cytosine”.

Key:
Assay in all cases: DAPPL (digital affinity profiling via proximity ligation, sequencing); 10 mM Tris-HCl pH 7.5, 50 mM NaCl, 1 mM DTT, 4% glycerol, room temperature, 30 min; GST-TFs on glutathione beads, 16-mer random dsDNA library, 0.1% formaldehyde crosslink after washing; high values mean tight binding
FLI1 = target: T1, FLI1 (Homo sapiens, UniProt Q01543 1-452); conditions: protein: recombinant; tags: N-terminal GST; dsDNA, one strand shown
T1 sequence: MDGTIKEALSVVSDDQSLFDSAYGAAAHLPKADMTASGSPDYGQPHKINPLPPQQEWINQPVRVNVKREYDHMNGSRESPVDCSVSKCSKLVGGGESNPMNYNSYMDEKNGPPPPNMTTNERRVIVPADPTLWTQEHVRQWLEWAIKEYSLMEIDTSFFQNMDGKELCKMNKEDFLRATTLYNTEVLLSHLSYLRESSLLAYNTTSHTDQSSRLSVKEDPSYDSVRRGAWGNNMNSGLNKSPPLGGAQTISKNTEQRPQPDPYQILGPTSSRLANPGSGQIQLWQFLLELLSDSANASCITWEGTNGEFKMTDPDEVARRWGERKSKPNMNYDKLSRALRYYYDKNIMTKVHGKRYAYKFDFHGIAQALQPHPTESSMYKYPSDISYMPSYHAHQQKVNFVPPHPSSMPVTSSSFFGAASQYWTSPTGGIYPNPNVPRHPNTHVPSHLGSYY
Outline: (§1)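 GST fusions of human transcription factors were expressed in yeast and captured with glutathione beads. Once given DNA barcodes and pooled alongside a tag-only sample, they were incubated for 30 min at room temperature with 200 nmole of a random double-stranded 16-mer DNA library in Tris/NaCl/DTT/glycerol buffer, then washed, crosslinked (0.1% formaldehyde), proximity-ligated, PCR-amplified and sequenced on an Illumina NextSeq500. The binding signal of each hexamer is its read frequency for a factor divided by its frequency for the tag-only sample.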

ELK1 = target: T2, ELK1 (Homo sapiens, UniProt P19419 1-428); conditions: protein: recombinant; tags: N-terminal GST; dsDNA, one strand shown
T2 sequence: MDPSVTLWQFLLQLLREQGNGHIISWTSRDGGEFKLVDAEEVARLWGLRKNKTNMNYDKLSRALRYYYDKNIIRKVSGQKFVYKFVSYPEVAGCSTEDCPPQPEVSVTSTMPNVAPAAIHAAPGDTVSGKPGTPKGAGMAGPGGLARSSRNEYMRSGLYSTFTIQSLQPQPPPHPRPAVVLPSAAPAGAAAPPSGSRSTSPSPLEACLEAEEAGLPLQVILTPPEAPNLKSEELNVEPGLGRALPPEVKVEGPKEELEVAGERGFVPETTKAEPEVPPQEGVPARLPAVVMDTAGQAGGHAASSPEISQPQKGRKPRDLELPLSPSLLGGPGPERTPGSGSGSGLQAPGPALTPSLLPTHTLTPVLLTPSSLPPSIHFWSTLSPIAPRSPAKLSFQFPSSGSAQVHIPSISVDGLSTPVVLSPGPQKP
Outline: as §1

GABPA = target: T3, GABPA (Homo sapiens, UniProt Q06546 1-454); conditions: protein: recombinant; tags: N-terminal GST; dsDNA, one strand shown
T3 sequence: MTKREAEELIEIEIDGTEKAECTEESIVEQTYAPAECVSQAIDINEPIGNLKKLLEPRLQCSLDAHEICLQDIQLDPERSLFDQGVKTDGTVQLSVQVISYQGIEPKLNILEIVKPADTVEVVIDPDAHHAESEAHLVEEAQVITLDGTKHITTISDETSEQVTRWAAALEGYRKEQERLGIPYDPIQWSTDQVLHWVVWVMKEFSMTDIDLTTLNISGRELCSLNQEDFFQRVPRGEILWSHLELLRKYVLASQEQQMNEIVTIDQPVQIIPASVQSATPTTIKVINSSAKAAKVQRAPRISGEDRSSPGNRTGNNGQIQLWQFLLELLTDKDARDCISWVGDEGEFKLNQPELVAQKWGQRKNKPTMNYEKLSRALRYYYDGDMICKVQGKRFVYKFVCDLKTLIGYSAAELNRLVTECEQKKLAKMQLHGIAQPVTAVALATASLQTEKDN
Outline: as §1

ERG = target: T4, ERG (Homo sapiens, UniProt P11308 1-479); conditions: protein: recombinant; tags: N-terminal GST; dsDNA, one strand shown
T4 sequence: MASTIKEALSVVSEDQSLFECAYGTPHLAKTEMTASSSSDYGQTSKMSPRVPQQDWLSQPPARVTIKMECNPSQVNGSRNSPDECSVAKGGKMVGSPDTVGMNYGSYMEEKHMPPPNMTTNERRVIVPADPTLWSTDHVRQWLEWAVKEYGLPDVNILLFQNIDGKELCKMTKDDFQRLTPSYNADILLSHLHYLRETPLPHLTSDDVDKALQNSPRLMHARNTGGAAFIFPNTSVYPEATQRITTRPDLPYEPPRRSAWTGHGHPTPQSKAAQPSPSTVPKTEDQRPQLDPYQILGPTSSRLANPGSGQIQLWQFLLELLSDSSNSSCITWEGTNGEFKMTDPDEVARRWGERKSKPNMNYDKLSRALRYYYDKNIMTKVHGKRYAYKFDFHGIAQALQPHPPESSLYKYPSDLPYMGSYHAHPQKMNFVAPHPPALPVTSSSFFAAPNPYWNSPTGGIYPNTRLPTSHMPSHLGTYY
Outline: as §1

ELF1 = ELF1 (Homo sapiens, UniProt P32519 1-619); conditions: protein: recombinant; tags: N-terminal GST; dsDNA, one strand shown
ELF1, sequence (P32519 whole entry): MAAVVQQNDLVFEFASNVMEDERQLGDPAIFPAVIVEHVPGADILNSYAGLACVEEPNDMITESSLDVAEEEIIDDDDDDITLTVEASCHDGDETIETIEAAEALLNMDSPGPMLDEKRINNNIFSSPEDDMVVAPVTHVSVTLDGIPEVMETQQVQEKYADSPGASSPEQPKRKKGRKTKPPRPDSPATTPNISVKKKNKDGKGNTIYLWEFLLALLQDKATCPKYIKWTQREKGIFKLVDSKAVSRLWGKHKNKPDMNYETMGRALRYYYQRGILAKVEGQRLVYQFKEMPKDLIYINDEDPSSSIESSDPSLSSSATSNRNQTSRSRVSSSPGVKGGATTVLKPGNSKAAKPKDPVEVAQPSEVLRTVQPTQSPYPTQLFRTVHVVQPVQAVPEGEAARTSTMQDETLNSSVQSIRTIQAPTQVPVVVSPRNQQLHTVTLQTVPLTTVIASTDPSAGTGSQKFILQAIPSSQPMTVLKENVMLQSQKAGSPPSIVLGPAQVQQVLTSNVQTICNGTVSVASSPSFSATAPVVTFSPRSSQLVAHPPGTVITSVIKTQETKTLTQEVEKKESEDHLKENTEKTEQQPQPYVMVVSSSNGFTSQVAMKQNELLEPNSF
Outline: as §1

EHF = target: T5, EHF (Homo sapiens, UniProt Q9NZC4 1-300); conditions: protein: recombinant; tags: N-terminal GST; dsDNA, one strand shown
T5 sequence: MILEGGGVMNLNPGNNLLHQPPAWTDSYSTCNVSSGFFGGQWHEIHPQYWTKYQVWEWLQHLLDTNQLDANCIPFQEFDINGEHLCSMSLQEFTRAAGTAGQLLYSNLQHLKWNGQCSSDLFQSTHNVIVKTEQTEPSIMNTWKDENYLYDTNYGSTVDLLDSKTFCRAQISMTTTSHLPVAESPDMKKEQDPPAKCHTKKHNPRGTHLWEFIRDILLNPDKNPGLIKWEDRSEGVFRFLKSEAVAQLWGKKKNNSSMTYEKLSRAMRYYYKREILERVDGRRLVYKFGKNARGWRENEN
Outline: as §1

SPI1 = SPI1 (Homo sapiens, UniProt P17947 1-270); conditions: protein: recombinant; tags: N-terminal GST; dsDNA, one strand shown
Outline: as §1

SPIB = SPIB (Homo sapiens, UniProt Q01892 1-262); conditions: protein: recombinant; tags: N-terminal GST; dsDNA, one strand shown
SPIB, sequence (Q01892 whole entry): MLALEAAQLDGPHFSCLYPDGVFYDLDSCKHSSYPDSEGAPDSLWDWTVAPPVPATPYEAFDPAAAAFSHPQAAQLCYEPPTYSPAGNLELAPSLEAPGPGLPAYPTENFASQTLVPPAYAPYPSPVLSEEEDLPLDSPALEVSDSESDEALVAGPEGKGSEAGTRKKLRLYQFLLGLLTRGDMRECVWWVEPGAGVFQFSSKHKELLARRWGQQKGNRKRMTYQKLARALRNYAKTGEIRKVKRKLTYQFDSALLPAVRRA
Outline: as §1

ELK3 = target: T6, ELK3 (Homo sapiens, UniProt P41970 1-407); conditions: protein: recombinant; tags: N-terminal GST; dsDNA, one strand shown
T6 sequence: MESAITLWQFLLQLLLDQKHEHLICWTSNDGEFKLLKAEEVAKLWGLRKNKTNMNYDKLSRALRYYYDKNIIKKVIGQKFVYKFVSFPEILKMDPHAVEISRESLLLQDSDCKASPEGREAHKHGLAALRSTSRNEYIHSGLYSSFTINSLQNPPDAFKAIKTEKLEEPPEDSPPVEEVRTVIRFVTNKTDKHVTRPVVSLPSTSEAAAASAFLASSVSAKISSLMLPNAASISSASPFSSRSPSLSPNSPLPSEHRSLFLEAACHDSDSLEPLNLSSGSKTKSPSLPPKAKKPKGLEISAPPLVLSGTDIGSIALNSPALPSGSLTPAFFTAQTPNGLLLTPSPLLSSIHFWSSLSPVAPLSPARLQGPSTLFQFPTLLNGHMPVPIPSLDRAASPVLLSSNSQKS
Outline: as §1

FEV = target: T7, FEV (Homo sapiens, UniProt Q99581 1-238); conditions: protein: recombinant; tags: N-terminal GST; dsDNA, one strand shown
T7 sequence: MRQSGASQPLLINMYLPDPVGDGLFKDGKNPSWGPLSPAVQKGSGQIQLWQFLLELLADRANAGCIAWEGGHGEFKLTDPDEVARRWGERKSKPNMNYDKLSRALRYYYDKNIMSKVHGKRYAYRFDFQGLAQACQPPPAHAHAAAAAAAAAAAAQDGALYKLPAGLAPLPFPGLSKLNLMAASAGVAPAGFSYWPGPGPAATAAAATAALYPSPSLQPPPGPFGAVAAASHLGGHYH
Outline: as §1

ETV5 = ETV5 (Homo sapiens, UniProt P41161 1-510); conditions: protein: recombinant; tags: N-terminal GST; dsDNA, one strand shown
ETV5, sequence (P41161 whole entry): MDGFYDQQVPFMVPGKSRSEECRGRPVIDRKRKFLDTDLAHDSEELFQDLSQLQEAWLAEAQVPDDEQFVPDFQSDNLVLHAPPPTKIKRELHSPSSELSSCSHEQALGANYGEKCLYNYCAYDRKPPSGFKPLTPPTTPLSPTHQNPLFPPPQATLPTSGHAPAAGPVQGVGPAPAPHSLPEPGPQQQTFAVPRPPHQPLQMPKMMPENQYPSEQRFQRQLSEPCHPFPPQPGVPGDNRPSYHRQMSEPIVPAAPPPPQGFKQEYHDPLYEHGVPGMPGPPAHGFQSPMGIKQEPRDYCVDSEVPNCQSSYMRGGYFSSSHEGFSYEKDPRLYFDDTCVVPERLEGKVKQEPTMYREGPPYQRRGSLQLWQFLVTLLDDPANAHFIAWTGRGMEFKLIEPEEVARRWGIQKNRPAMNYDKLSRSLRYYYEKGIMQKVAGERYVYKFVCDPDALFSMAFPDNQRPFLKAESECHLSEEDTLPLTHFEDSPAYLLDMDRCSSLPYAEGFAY
Outline: as §1

HSF1 = HSF1 (Homo sapiens, UniProt Q00613 1-529); conditions: protein: recombinant; tags: N-terminal GST; chain copies: 3; dsDNA, one strand shown
HSF1, sequence (Q00613 whole entry): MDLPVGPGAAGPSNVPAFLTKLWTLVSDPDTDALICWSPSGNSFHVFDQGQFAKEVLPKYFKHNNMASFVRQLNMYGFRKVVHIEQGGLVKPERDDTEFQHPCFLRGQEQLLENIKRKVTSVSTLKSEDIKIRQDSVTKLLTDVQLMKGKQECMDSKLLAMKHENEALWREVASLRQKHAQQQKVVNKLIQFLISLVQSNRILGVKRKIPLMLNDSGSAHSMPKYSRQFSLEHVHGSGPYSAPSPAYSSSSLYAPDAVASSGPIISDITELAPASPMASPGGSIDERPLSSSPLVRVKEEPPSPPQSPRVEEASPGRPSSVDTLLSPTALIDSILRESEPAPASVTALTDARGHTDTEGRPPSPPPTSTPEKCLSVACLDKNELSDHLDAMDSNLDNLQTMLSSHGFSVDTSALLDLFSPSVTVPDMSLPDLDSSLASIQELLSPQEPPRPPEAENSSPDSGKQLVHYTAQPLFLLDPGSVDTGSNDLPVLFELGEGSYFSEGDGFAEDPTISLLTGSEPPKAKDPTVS
Outline: as §1

SPIC = target: T8, SPIC (Homo sapiens, UniProt Q8N5J4 1-248); conditions: protein: recombinant; tags: N-terminal GST; dsDNA, one strand shown
T8 sequence: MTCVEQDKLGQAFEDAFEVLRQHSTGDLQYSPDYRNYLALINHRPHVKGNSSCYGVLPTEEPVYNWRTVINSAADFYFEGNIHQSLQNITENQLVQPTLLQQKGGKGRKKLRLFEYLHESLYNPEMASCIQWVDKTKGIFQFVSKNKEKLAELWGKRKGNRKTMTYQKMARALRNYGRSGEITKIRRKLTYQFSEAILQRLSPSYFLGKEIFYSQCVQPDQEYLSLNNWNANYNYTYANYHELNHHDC
Outline: as §1

ELF4 = ELF4 (Homo sapiens, UniProt Q99607 1-663); conditions: protein: recombinant; tags: N-terminal GST; dsDNA, one strand shown
ELF4, sequence (Q99607 whole entry): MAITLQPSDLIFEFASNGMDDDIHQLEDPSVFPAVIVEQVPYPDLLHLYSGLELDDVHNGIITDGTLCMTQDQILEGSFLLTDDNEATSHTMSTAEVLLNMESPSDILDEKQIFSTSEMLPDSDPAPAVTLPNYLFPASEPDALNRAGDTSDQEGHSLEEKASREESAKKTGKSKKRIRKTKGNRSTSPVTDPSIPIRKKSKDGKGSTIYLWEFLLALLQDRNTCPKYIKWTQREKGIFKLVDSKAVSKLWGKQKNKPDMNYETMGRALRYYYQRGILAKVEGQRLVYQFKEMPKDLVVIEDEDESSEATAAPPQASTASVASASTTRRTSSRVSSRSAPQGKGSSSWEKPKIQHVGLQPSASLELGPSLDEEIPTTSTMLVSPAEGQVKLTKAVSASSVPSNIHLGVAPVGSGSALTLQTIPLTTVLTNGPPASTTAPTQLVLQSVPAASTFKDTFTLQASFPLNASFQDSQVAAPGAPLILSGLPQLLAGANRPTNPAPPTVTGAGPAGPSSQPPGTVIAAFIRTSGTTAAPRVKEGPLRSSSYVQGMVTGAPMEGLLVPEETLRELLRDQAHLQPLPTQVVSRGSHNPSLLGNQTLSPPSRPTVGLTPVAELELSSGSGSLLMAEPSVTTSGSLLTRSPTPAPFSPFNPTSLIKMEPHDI
Outline: as §1

ELK4 = target: T9, ELK4 (Homo sapiens, UniProt P28324-2 1-405); conditions: protein: recombinant; tags: N-terminal GST; dsDNA, one strand shown
T9 sequence: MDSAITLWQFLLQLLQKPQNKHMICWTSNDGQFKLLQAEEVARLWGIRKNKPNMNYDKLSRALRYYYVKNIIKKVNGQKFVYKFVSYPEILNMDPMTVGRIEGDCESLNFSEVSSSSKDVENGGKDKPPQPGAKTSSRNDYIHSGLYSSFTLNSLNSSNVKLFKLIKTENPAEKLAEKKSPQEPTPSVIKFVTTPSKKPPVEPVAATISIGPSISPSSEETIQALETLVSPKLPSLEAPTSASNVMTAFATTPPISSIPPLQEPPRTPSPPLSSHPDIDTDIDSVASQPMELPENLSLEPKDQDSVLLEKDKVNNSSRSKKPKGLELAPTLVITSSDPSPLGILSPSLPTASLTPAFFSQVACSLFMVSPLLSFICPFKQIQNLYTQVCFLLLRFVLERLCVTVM
Outline: as §1

ETV2 = target: T10, ETV2 (Homo sapiens, UniProt O00321 1-342); conditions: protein: recombinant; tags: N-terminal GST; dsDNA, one strand shown
T10 sequence: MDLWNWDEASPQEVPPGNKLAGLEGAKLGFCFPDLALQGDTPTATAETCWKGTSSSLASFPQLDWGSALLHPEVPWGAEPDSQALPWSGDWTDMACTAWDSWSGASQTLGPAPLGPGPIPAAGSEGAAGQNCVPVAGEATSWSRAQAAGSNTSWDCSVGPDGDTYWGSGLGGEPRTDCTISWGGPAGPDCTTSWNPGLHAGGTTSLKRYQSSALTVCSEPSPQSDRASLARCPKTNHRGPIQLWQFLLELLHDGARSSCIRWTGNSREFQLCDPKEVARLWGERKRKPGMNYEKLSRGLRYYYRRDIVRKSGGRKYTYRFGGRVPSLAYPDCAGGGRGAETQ
Outline: as §1

ELF3 = target: T11, ELF3 (Homo sapiens, UniProt P78545 1-371); conditions: protein: recombinant; tags: N-terminal GST; dsDNA, one strand shown
T11 sequence: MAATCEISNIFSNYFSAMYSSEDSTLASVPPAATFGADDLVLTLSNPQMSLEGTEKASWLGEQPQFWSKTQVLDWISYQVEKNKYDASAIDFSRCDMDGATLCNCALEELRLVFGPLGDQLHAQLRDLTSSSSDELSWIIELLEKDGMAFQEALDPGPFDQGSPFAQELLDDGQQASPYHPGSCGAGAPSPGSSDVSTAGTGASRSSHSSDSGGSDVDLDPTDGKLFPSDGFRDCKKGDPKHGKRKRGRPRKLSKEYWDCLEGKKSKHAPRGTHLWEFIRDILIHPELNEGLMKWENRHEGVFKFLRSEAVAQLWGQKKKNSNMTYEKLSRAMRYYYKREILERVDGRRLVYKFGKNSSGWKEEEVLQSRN
Outline: as §1

CRX = CRX (Homo sapiens, UniProt O43186 1-299); conditions: protein: recombinant; tags: N-terminal GST; dsDNA, one strand shown
CRX, sequence (O43186 whole entry): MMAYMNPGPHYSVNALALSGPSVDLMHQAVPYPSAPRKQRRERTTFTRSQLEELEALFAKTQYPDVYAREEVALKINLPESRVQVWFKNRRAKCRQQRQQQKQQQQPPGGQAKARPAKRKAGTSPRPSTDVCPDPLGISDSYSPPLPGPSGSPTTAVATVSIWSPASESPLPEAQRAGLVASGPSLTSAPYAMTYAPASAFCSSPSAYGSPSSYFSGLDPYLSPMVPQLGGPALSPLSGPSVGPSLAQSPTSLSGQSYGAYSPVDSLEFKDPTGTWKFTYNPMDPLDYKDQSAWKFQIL
Outline: as §1

ETV1 = ETV1 (Homo sapiens, UniProt P50549 1-477); conditions: protein: recombinant; tags: N-terminal GST; dsDNA, one strand shown
ETV1, sequence (P50549 whole entry): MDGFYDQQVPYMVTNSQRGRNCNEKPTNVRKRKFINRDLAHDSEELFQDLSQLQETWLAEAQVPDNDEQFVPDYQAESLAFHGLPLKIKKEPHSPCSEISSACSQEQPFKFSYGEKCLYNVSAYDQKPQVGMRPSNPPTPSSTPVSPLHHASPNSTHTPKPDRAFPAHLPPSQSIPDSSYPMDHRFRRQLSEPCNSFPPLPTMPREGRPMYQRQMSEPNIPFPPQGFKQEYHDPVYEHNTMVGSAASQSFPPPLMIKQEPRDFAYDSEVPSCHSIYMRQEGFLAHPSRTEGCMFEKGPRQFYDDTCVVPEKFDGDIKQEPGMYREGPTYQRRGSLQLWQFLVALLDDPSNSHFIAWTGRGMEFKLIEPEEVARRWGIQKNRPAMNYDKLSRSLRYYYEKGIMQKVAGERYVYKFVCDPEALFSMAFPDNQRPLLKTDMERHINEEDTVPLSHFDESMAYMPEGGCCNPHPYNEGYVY
Outline: as §1

Q: For TACGAC, which binding signal (FLI1) is on record?
A: 1.33 fold enrichment (6-mer frequency, TF over GST control)

Q: And the binding signal (ELK1)?
A: 1.2 fold enrichment (6-mer frequency, TF over GST control)

Q: And the binding signal (GABPA)?
A: 1.29 fold enrichment (6-mer frequency, TF over GST control)

Q: And the binding signal (ERG)?
A: 1.26 fold enrichment (6-mer frequency, TF over GST control)

Q: And the binding signal (ELF1)?
A: 1.27 fold enrichment (6-mer frequency, TF over GST control)

Q: What about the binding signal (EHF) of the same sequence?
A: 1.23 fold enrichment (6-mer frequency, TF over GST control)

Q: What about the binding signal (SPI1) of the same sequence?
A: 1.25 fold enrichment (6-mer frequency, TF over GST control)

Q: What about the binding signal (SPIB) of the same sequence?
A: 1.22 fold enrichment (6-mer frequency, TF over GST control)

Q: What about the binding signal (ELK3) of the same sequence?
A: 1.36 fold enrichment (6-mer frequency, TF over GST control)

Q: What about the binding signal (FEV) of the same sequence?
A: 1.28 fold enrichment (6-mer frequency, TF over GST control)

Q: What about the binding signal (ETV5) of the same sequence?
A: 1.18 fold enrichment (6-mer frequency, TF over GST control)

Q: What about the binding signal (HSF1) of the same sequence?
A: 1.14 fold enrichment (6-mer frequency, TF over GST control)

Q: And the binding signal (SPIC)?
A: 1.22 fold enrichment (6-mer frequency, TF over GST control)

Q: What about the binding signal (ELF4) of the same sequence?
A: 1.34 fold enrichment (6-mer frequency, TF over GST control)

Q: What about the binding signal (ELK4) of the same sequence?
A: 1.3 fold enrichment (6-mer frequency, TF over GST control)

Q: What about the binding signal (ETV2) of the same sequence?
A: 1.51 fold enrichment (6-mer frequency, TF over GST control)

Q: And the binding signal (ELF3)?
A: 1.31 fold enrichment (6-mer frequency, TF over GST control)

Q: And the binding signal (CRX)?
A: 1.25 fold enrichment (6-mer frequency, TF over GST control)

Q: And the binding signal (ETV1)?
A: 1.37 fold enrichment (6-mer frequency, TF over GST control)
